# PubChem BioAssay (NCATS)
# Inconclusive results are not listed. Where a call stands in place of a potency, no number is given. Activity calls are given as the source filed them. Calls come from the whole dose curve; as a rule, active = well fitted curve in the direction sought with a large enough effect; inconclusive = small, poorly fitted or top-dose-only effect, or another doubt; inactive = no such curve, though single readings can be large; an effect the other way counts as inactive or inconclusive.
# Legend:
# [1] = qHTS to identify inhibitors of the type 1 interferon - major histocompatibility complex class I in skeletal muscle: primary screen against the NCATS LOPAC collection (AID 1347405);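 note: lytic HiBiT luminescence reporting HLA-B protein level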
# In short: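 After 24 h at 37 C with compounds (7-point, 1:4.3 dilutions, 46 uM top final) plus 4 ng/ml IFN-beta, luminescence from lytic HiBiT detection was measured. HLA-B*08:01 in C25cl48 myoblasts carried an endogenous C-terminal HiBiT tag; medium lacked dexamethasone.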
# [2] = qHTS for inhibitors of adenylyl cyclases using a fission yeast platform: a pilot screen against the NCATS LOPAC library (AID 1347410)
# In short: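 S. pombe CHP2027 (AC9-GNAS-PDE4D2) carrying PKA-repressed fbp1-GFP, incubated 18 h at 30C in EMM with LOPAC compounds at up to 57 uM. GFP gain-of-signal read by laser scanning cytometry; DMSO negative control.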
# [3] = molecular target: Protein phosphatase 1D (Homo sapiens) (UniProt O15297); assay: RapidFire Mass Spectrometry qHTS Assay for Modulators of WT P53-Induced Phosphatase 1 (WIP1) (AID 1347424);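 note: amount of dephosphorylated VEPPL-S-QETFS peptide product formed by WIP1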; note: potency is the fitted concentration of half-maximal effect
# In short: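 RapidFire mass spectrometry measured dephosphorylated peptide after 5 min room-temperature reaction of 2 uM VEPPL-pS-QETFS with 10 nM WIP1 (50 mM Tris-HCl pH 7.5, 30 mM MgCl2, 0.1 mM EGTA, BSA), following 1 hr compound preincubation; 1 uM isotope-labelled product standard.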
# [4] = Validation qHTS assay for inhibitors of Activation Induced Cytidine Deaminase (AID): UDG Counterscreen signal (AID 1347427)
# In short: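 Fluorescence at 560 nm excitation, 665 nm emission reports UDG signal after 250 mM NaOH (2x) addition and 30 min. Enzymes (AID 1 uM, UDG 2 U/mL, at 4/3x) preincubated 10 min with compound, then 4 h with 4x 250 nM DJC20/DJC23 substrate at room temperature.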
# [5] = molecular target: Single-stranded DNA cytosine deaminase (Homo sapiens) (UniProt Q9GZX7); assay: Validation qHTS assay for inhibitors of Activation Induced Cytidine Deaminase (AID): AID signal (AID 1347429)
# In short: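 Compounds (final up to 114 uM) preincubated with AID plus UDG; 250 nM DJC20/DJC23 substrate mix (4x stock) added, 4 hr at room temperature, then NaOH, 30 min. Read 1 fluorescence at 540 nm excitation, 590 nm emission.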
# [6] = Primary qHTS for inhibitors of La Crosse Virus (LACV) - induced cell death in SH-SY5Y cells (AID 1508616);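 note: top concentration of the series differs between compounds; higher means more rescue of cells from virus-induced death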
# In short: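 Rescue of virus-induced death was read as ATPLite luminescence after 6 days at 37C, scaled between DMSO wells with LACV and without virus. Cells were SH-SY5Y, 6000/well, infected at 0.01 MOI after compound addition.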
# [7] = qHTS to identify inhibitors of the type 1 interferon - major histocompatibility complex class I in skeletal muscle: primary screen against the NCATS Mechanism Interrogation Plate v5.0 (MIPE) Libary (AID 1347411); note: nearly all actives have a fitted effect of over 65% in size; note: potency is the fitted concentration of half-maximal effect
# In short: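 Luminescence from CRISPR HiBit-tagged endogenous HLA-B in human myoblasts reported MHC class I level after 24 h of IFN-beta (4 ng/ml) plus compound. Compounds ran as 11-point 1:3 series, top 46 uM final.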
# [8] = molecular target: Protein phosphatase 1D (Homo sapiens) (UniProt O15297); assay: Rhodamine-PBP qHTS Assay for Modulators of WT P53-Induced Phosphatase 1 (WIP1) (AID 1347425)
# In short: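 5 nM WIP1 + 10 uM Rh-PBP, 50 mM Tris pH 7.5, 30 mM MgCl2, 1 mM TCEP, 0.1 mM EGTA, BSA; cpds pinned, 1 hr RT; + 10 uM phosphopeptide; fluorescence 1-min reads x 11 min; delta = f1 - f0.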
# [9] = qHTS to identify inhibitors of the type 1 interferon - major histocompatibility complex class I in skeletal muscle: primary screen against the NCATS Pharmaceutical Collection (AID 1347407);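 note: luminescence of HiBiT knocked into endogenous HLA-B as interferon-induced MHC class I level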
# In short: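 Immortalized human myoblasts (C25cl48) with HiBiT knocked into endogenous HLA-B*08:01 were stimulated with 4.0 ng/ml IFN-beta and treated with compounds ([…] top 46 uM) for 24 hrs at 37 C. HiBiT lytic luminescence read.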
# Sequence of Protein phosphatase 1D (Homo sapiens) (O15297 whole entry, looked up): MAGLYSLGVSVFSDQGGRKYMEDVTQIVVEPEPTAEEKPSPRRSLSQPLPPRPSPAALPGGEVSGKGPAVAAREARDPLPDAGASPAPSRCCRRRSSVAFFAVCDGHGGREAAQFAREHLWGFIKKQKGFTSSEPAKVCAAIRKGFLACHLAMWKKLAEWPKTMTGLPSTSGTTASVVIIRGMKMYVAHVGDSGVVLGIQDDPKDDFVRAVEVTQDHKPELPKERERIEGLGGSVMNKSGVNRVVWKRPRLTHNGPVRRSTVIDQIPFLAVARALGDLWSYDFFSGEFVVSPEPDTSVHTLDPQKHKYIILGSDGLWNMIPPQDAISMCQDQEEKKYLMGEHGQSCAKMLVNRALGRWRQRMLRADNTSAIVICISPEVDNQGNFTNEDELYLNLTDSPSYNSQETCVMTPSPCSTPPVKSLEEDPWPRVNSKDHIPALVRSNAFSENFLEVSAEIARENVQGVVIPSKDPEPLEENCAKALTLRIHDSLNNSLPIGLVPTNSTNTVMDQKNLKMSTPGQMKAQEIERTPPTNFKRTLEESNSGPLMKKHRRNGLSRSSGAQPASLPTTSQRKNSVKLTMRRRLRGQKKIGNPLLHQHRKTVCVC
# Sequence of Single-stranded DNA cytosine deaminase (Homo sapiens) (Q9GZX7 whole entry, looked up): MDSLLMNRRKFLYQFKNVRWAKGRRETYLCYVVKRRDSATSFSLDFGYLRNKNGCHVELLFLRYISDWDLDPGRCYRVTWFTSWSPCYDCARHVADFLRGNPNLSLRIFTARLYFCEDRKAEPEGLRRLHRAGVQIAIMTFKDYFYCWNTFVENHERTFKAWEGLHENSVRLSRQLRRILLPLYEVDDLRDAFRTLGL
smiles,measurement,setting,value
C1COC(NC(C2CC2)C2CC2)=N1,Potency,[1],inactive
same,outcome,[2],inactive
same,Potency,[3],inactive
same,outcome,[4],inactive
same,Potency,[5],inactive
same,outcome,[6],inactive
Cc1c(CCOc2ccc(C(=O)O)cc2)c2cc(Cl)ccc2n1C(c1ccccc1)c1ccccc1,Potency,[7],inactive
CCOC(=O)N1CCC(=C2c3ccc(Cl)cc3CCc3cccnc32)CC1,Potency,[1],inactive
same,outcome,[2],inactive
same,Potency,[3],inactive
same,outcome,[8],inactive
same,outcome,[4],inactive
same,Potency,[5],inactive
same,outcome,[6],inactive
CCc1ccc(CCOc2ccc(CC3SC(=O)NC3=O)cc2)nc1 (configuration not stated),outcome,[9],inactive
same,Potency,[7],inactive
same,Potency,[3],inactive
same,outcome,[6],inactive
CC1(C)CNc2cc(NC(=O)c3cccnc3NCc3ccncc3)ccc21,Potency,[7],inactive
C[C@@H]1CN(Cc2ccc(F)cc2)[C@@H](C)CN1C(=O)c1cc2c(C(=O)C(=O)N(C)C)cn(C)c2cc1Cl,Potency,[7],inactive
Cc1cccc(-c2[nH]c(C(C)(C)C)nc2-c2ccc3nccnc3c2)n1,Potency,[1],inactive
same,outcome,[2],inactive
same,Potency,[7],inactive
same,outcome,[4],inactive
same,Potency,[5],inactive
same,outcome,[6],inactive
O=C(Nc1nc2ccccc2n1CCN1CCOCC1)c1cccc([N+](=O)[O-])c1,outcome,[2],inactive
same,outcome,[4],inactive
same,Potency,[5],inactive
same,outcome,[6],inactive
Cc1cc2c(C(C)C)c(O)c(O)c(C=O)c2c(O)c1-c1c(C)cc2c(C(C)C)c(O)c(O)c(C=O)c2c1O,outcome,[9],inactive
same,outcome,[2],inactive
same,Potency,[7],23.4 µM (active)
same,Potency,[3],3.98 µM (active)
same,outcome,[4],inactive
same,outcome,[6],inactive
O=C(O)CCc1ccc(NCc2cccc(Oc3ccccc3)c2)cc1,Potency,[1],inactive
same,outcome,[2],inactive
same,Potency,[7],inactive
CS(=O)(=O)c1ccc(C(=O)Nc2ccc(Cl)c(-c3ccccn3)c2)c(Cl)c1,Potency,[7],inactive
Fc1ccc(Cl)cc1-c1nc(Nc2ccncc2)c2nccnc2n1,Potency,[7],inactive
Cc1cnc(NC(=O)C2=C(O)c3ccccc3S(=O)(=O)N2C)s1,outcome,[2],inactive
same,Potency,[3],inactive
same,outcome,[8],inactive
same,outcome,[6],inactive
COc1ccc2nc(S(=O)Cc3ncc(C)c(OC)c3C)[nH]c2c1 (configuration not stated),outcome,[9],inactive
same,Potency,[7],inactive
same,Potency,[3],inactive
same,outcome,[8],inactive
same,outcome,[6],inactive
CCCc1nn(C)c2c(=O)[nH]c(-c3cc(S(=O)(=O)N4CCN(C)CC4)ccc3OCC)nc12,Potency,[1],inactive
same,outcome,[9],inactive
same,outcome,[2],inactive
same,Potency,[3],inactive
same,outcome,[8],inactive
same,outcome,[6],inactive
CCC(C)N(C)C(=O)c1cc2ccccc2c(-c2ccccc2Cl)n1 (configuration not stated),Potency,[1],inactive
same,outcome,[2],inactive
same,Potency,[7],inactive
same,outcome,[4],inactive
same,Potency,[5],inactive
same,outcome,[6],inactive
CCC(C)n1ncn(-c2ccc(N3CCN(c4ccc(OC[C@H]5CO[C@](Cn6cncn6)(c6ccc(Cl)cc6Cl)O5)cc4)CC3)cc2)c1=O (some centres not stated),outcome,[9],inactive
same,Potency,[7],inactive
same,Potency,[3],inactive
same,outcome,[8],inactive
same,outcome,[6],inactive
Cc1ccccc1C(OCCN(C)C)c1ccccc1 (configuration not stated),Potency,[1],inactive
same,outcome,[9],inactive
same,outcome,[2],inactive
same,Potency,[3],inactive
same,outcome,[8],inactive
same,outcome,[4],inactive
same,Potency,[5],inactive
same,outcome,[6],inactive
Nc1ncnc2nc(-c3ccc(N4CCOCC4)nc3)cc(-c3cccc(Br)c3)c12,outcome,[4],inactive
same,Potency,[5],inactive
